# From PubChem BioAssay AID1645882 (National Center for Advancing Translational Sciences (NCATS), 2021)
# “And” between values parts separate entries of the source, which are not always exact repeats. Identical values can stand only once. Screen size: about 16,000 compounds; about 120 (0.75%) were called active. Roughly 4% stayed inconclusive and do not appear here. Calls follow the shape of the dose curve; as a rule, active = well fitted inhibition curve with a large enough effect; inconclusive = small, poorly fitted or top-dose-only effect; inactive = no such curve, though single readings can be large or run the other way. What follows is part of a selection rich in actives, with near analogues and random picks from the rest. Where a call stands in place of a potency, no number is given. Some compounds were tested as several samples or in several runs, with calls that do not always agree.
# Target: Rap guanine nucleotide exchange factor 3 (Homo sapiens) (UniProt O95398)
# Experiment: Validation qHTS for antagonist of cAMP-regulated guanine nucleotide exchange factor 3 (EPAC1); also: nearly all actives have a fitted effect of over 75% in size
# Details: EPAC1 Rap1B-BODIPY-GDP exchange, fluorescence; series mostly up to 150 µM
# Text: Assay Provider (PI): Xiaodong Cheng Ph.D.
# The University of Texas Medical Branch, […], TX
# In multi-cellular eukaryotic organisms, the effects of cAMP are transduced by two ubiquitously-expressed intracellular cAMP receptors, the classic protein kinase A/cAMP-dependent protein kinase (PKA/cAPK) and the more recently discovered exchange protein directly activated by cAMP/cAMP-regulated guanine nucleotide exchange factor (EPAC/cAMP-GEF). Both PKA and EPAC are ubiquitously expressed in all tissues, and an increase in intracellular cAMP levels will lead to the activation of both PKA and EPAC. Therefore, careful dissections of the individual role and relative contribution of EPAC and PKA within the overall cAMP signaling in various model systems are critical for further elucidating the mechanism of cAMP signaling. To date no EPAC-specific antagonists and agonist, as well as isoform-specific agonists have been reported, and developing EPAC-specific pharmacological probes to determine the physiological functions that EPAC play in the overall cAMP-mediated signaling remains a major challenge within the research field. Furthermore, identified regulators of EPAC may lead to new mechanism-based therapeutic strategies specifically targeting the EPAC / cAMP-signaling components as EPAC has been implicated to play important roles in major human pathological conditions such as diabetes, heart disease, and cancer.
# This qHTS will be used to screen the Molecular Libraries Small Molecule Repository (MLSMR) as a concentration-titration series using the NCGC unique quantitative screening (qHTS) platform to find activators for EPAC1. In addition, this assay will also be used as a counterscreen for the EPAC2 qHTS. This fluorescent based assay is developed and validated for EPAC1 that measures exchange using EPAC effector Rap1 complex with BODIPY-GDP, a GDP analog with a tethered fluorophores. Activators are identified by monitoring the change in fluorescence signal as the exchanged free BODIPY-GDP has a reduced fluorescence compared to Rap1-bound BODIPY-GDP. Increase in signal (activation) is the desired outcome for the EPAC1 agonist while no activity in this assay is desired for the EPAC2 agonist counterscreen.
# [1] de Rooij, J., Zwartkruis, F. J., Verheijen, M. H., Cool, R. H., Nijman, S. M., Wittinghofer, A., and Bos, J.L. (1998) Nature 396, 474-477.
# Briefly, three uL of reagents (100 nM EPAC1, 250 nM RAP1B-BODIPY-GDP, 50 uM GDP) were dispensed into a 1536-well Greiner black solid-bottom medium binding assay plate. Controls and test compounds (23 nL) were transferred to the plate via a Kalypsys pin tool equipped with a 1536-pin array. The plates were centrifuged at 1,000 rpm for 15 seconds followed by 5 minute incubation at room temperature. The assay plates were read at 5 minute intervals for 30 minutes in the ViewLux plate reader using 480nm excitation and 540nm emission filters. The results were normalized to the […] positive control ATA and DMSO.
# Potency is read from the fitted curve at half-maximal effect.
# Rap guanine nucleotide exchange factor 3 (Homo sapiens), sequence (O95398 whole entry, looked up): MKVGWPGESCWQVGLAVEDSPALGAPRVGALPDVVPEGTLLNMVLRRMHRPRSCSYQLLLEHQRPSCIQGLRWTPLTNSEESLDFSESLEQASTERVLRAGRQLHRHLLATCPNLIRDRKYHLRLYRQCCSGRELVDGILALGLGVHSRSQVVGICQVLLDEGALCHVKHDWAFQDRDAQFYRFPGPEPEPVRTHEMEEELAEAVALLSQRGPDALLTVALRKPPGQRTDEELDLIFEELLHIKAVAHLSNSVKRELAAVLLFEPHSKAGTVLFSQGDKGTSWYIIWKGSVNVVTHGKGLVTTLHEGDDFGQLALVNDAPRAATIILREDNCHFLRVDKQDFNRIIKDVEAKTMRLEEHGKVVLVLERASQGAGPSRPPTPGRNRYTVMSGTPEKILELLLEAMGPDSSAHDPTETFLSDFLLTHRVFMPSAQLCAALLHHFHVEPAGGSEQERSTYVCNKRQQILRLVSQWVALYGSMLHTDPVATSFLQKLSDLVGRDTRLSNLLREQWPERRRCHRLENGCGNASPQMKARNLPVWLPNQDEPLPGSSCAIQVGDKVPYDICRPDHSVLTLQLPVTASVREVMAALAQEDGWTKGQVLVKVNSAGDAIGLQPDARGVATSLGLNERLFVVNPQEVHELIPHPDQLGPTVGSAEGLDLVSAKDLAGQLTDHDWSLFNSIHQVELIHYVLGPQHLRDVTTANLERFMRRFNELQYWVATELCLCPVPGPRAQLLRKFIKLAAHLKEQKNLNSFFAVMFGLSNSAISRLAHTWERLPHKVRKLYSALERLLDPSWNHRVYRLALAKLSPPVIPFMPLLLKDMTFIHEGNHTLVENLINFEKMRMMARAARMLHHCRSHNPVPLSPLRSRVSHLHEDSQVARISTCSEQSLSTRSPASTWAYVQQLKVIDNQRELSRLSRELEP
row,Compound,Potency
1,Cc1cccc(CNc2ccnc(-c3ccccc3Cl)n2)c1,inactive
2,COCC(=O)Nc1cc(C(=O)N2CCCC(C(N)=O)C2)cc2nc(-c3ccccc3)n(C)c12 (configuration not stated),inactive
3,Cc1cc(C)n(-c2cccc(C(=O)NCC3Cc4cccc(-c5cccnc5)c4O3)c2)n1 (configuration not stated),inactive
4,CO[C@H]1C=CO[C@@]2(C)Oc3c(C)c(O)c4c(O)c(c(/C=N/N5CCN(C)CC5)c(O)c4c3C2=O)NC(=O)/C(C)=C\C=C[C@H](C)[C@H](O)[C@@H](C)[C@@H](O)[C@@H](C)[C@H](OC(C)=O)[C@@H]1C,89.1 µM (active)
5,O=C(c1nc2ncccn2n1)N1CCOc2ccc(C(O)C(c3ccccc3)c3ccccc3)cc2C1 (configuration not stated),inactive
6,Cc1cnc(-n2ncc(C(=O)NCC3COCCO3)c2C2CC2)nc1-c1cccs1 (configuration not stated),inactive
7,C=C1c2cccc(O)c2C(O)=C2C(=O)[C@]3(O)C(O)=C(C(N)=O)C(=O)C(N(C)C)C3C(O)C12 (some centres not stated),inactive
8,CN(C)/N=N/c1nc[nH]c1C(N)=O,inactive
9,CCCCCCCCCCCCCCCC[n+]1ccc(C)c2ccccc21,63.1 µM (active)
10,CCCc1nc(C(C)(C)O)c(C(=O)OCc2oc(=O)oc2C)n1Cc1ccc(-c2ccccc2-c2nn[nH]n2)cc1,inactive
11,COc1cc(C)c(CN2C[C@H](Sc3ccccn3)C[C@H]2C(=O)N(C)C)cc1C,inactive
12,CCCCCCCCCCCCCC[N+](C)(C)C,inactive
13,O=C(/C=C/c1ccc(O)c(O)c1)OC(Cc1ccc(O)c(O)c1)C(=O)O (configuration not stated),inactive and 100 µM (active)
14,CC(C)=CCCC1(C)C=Cc2c(O)c3c(c(CC=C(C)C)c2O1)OC12C(=CCCC1C(C)(C)O[C@@]2(C/C=C(\C)C(=O)O)C(=O)O)C3=O (some centres not stated),89.1 µM (active)
15,Cc1cc(O)c(C=O)c(O)c1C(=O)O,inactive
16,CC(C)=CCC1=C(O)c2ccccc2C(=O)C1=O,inactive
17,O=C(O)c1c2ccccc2cc2ccccc12,inactive
18,O=C(Nc1ccc([N+](=O)[O-])cc1Cl)c1cc(Cl)ccc1O,inactive
19,O=C(NCc1cccnc1)[C@@H]1CC=C[C@@H]2CCN(Cc3ccc(Cl)c(Cl)c3)C(=O)[C@@H]21,inactive
20,O=C(c1cnsn1)N1CCOc2ccc(CN3CCOCC3)cc2C1,inactive
21,O=C(OC[C@H]1O[C@@H](OC(=O)c2cc(O)c(O)c(OC(=O)c3cc(O)c(O)c(O)c3)c2)[C@H](OC(=O)c2cc(O)c(O)c(OC(=O)c3cc(O)c(O)c(O)c3)c2)[C@@H](OC(=O)c2cc(O)c(O)c(OC(=O)c3cc(O)c(O)c(O)c3)c2)[C@@H]1OC(=O)c1cc(O)c(O)c(OC(=O)c2cc(O)c(O)c(O)c2)c1)c1cc(O)c(O)c(OC(=O)c2cc(O)c(O)c(O)c2)c1,11.2 µM (active)

row,Compound,Potency
1,Cc1c(C)c2c(c(C)c1O)CC[C@@](C)(CCC[C@H](C)CCC[C@H](C)CCCC(C)C)O2,inactive
2,COC(=O)/C(C)=C/CC12OC(C)(C)C3CC(C=C4C(=O)c5cc6c(c(CCC(C)(C)Cl)c5OC431)OC1(C)CCC(=C(C)C)C6C1)C2=O (configuration not stated),inactive
3,O=C(O)/C=C/c1ccc(O)c(O)c1,inactive
4,CC(=O)CC(c1ccccc1)c1c(O)c2ccccc2oc1=O (configuration not stated),inactive
5,CC(C)(Sc1ccc(CCN(CCCCC2CCCCC2)C(=O)NC2CCCCC2)cc1)C(=O)O,44.7 µM (active)
6,CN(C)C(=O)c1ccc(-c2ccc3ncnc(NC4CC4)c3c2)cc1,inactive
7,CCc1ccc(CCOc2ccc(CC3SC(=O)NC3=O)cc2)nc1 (configuration not stated),inactive
8,CC(C)(O)c1ccccc1CC[C@@H](SCC1(CC(=O)O)CC1)c1cccc(/C=C/c2ccc3ccc(Cl)cc3n2)c1,79.4 µM (active)
9,COc1cccc(CN2Cc3cccc4c3[C@H](C=CC4)CC2=O)c1,inactive
10,CC(=O)OC1CCC2(C)C3=C(CCC2C1(C)C)[C@@]1(C)CCC(C(C)CCC=C(C)C)[C@@]1(C)CC3 (some centres not stated),inactive
11,O=c1c(-c2ccccc2)nc2cnc(Oc3cccc(Cl)c3)nc2n1C[C@H]1CCCO1,inactive
12,COc1ccc2[nH]cc(CCO)c2c1,inactive
13,O=S(=O)(c1ccccc1)N1CCC2(CCCN(c3ccccc3)C2)CC1,inactive
14,O=c1c(O)c(-c2ccc(O)cc2O)oc2cc(O)cc(O)c12,inactive
15,CCCCCCCCN1[C@@H](CC(=O)O)c2cc(C(F)(F)F)ccc2S1(=O)=O,inactive
16,Cc1ccc2c(/C=C/c3ccc(N(C)C)cc3)ccnc2c1C,inactive
17,Cc1cc(C)cc(C(=O)N(C)[C@H](Cc2ccc(-c3ccccc3)cc2)C(=O)N[C@@H](Cc2c[nH]c3ccccc23)C(=O)O)c1,112 µM (active)
18,COc1cc(N)c(N)cc1OC,inactive
19,Oc1cc(O)c2c(c1)O[C@H](c1ccc(O)c(O)c1)[C@@H](O)C2,inactive
20,COc1ccc(C2Sc3ccccc3N(CCN(C)C)C(=O)[C@@H]2OC(C)=O)cc1 (some centres not stated),inactive
21,O=c1c(-c2ccc(O)cc2)coc2cc(O)cc(O)c12,inactive
